Screens from PubChem BioAssay.
This is one part of a sample in which hits are shown more often than they occur.
STK33 kin inh = blocks human STK33 kinase activity; AID 2322; Q9BYT3; ADP-Glo luminescence, MBP substrate; inhibition, % at 12.5 µM; 27,000 tested, 0.44% active; in the data active = inhibition above about 20%
Target sequence (Q9BYT3 whole entry, looked up): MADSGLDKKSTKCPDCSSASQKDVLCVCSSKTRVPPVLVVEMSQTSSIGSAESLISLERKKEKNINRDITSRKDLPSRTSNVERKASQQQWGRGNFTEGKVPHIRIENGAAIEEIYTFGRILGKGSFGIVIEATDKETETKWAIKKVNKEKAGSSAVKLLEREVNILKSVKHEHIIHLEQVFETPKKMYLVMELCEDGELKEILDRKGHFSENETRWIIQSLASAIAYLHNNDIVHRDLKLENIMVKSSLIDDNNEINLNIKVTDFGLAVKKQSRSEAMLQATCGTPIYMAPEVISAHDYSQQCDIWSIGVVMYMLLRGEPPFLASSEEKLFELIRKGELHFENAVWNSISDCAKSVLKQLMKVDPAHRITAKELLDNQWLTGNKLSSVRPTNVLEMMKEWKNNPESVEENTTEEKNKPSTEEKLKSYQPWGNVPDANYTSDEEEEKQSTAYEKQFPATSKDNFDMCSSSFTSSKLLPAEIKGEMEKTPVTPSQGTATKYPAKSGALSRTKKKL
PD-1 reverse act = reversal of PD-1 mediated T-cell inhibition | primary human CD4 T cells, PD-L1 beads, CellTiter-Glo 96 h | activation, % (concentration not given with the values) | 29,000 tested, under 10 active; call rule not given here;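 note: 0% = median vehicle wells and 100% = positive control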
NOMO-1 viab = STK33 inhibitor candidate reducing NOMO-1 cell viability. AID 2330. 37,000 tested, 7.5% active. NOMO-1 AML viability, CellTiter-Glo luminescence, 72 h. inhibition, % (test concentration not listed); in the data active = inhibition above about 80%
An asterisk follows results filed as active; ? = inconclusive; nt = not tested or not shown.

SMILES	STK33 kin inh	PD-1 reverse act	NOMO-1 viab
COc1ccc(C2C3=C(CC(C)(C)CC3=O)Nc3ccccc3N2C(C)=O)cc1COc1ccc(F)cc1 (stereo not given)	1	0	9
COc1ccc(CN(C)C[C@@H]2Oc3ccc(NC(=O)Nc4ccc(F)cc4)cc3C(=O)N([C@@H](C)CO)C[C@@H]2C)cc1	-2	3	26
C[C@@H]1CN([C@H](C)CO)C(=O)Cc2cc(NC(=O)Nc3ccc(C(F)(F)F)cc3)ccc2O[C@@H]1CN(C)Cc1ccc(Cl)c(Cl)c1	1	nt	79
COc1ccc(CN2C(=O)C(O)(CC(=O)c3cccnc3)c3ccccc32)cc1OC (stereo not given)	-6	-4	106*
COc1ccc(NC(=O)Nc2ccc3c(c2)CC(=O)N([C@@H](C)CO)C[C@H](C)[C@@H](CN(C)S(=O)(=O)c2ccccc2)O3)cc1	0	0	-10
CC1CC(=O)[C@]2(C)CC[C@]3(C)C(C(=O)C(O)C4[C@@]5(C)CC[C@H](O)C(C)(C(=O)O)C5CC[C@]43C)C2C1C (stereo not given in full)	0	-12	119*
C[C@@H]1CN([C@H](C)CO)C(=O)c2cccc(NC(=O)C3CCCCC3)c2O[C@H]1CN(C)Cc1ccc(Cl)c(Cl)c1	nt	-1	?
CC(Oc1ccc(Cl)cc1Cl)C(=O)Nc1cc(Cl)ccc1C(=O)O (stereo not given)	-1	nt	1
C[C@@H]1CCCCO[C@@H](CN(C)Cc2ccccc2)[C@@H](C)CN([C@H](C)CO)C(=O)c2cc(NC(=O)CCCCCC(=O)Nc3ccccc3N)ccc2O1	nt	1	54
Cc1cc([N+](=O)[O-])nn1Cc1ccc(C(=O)Nc2ccc(CC#N)cc2)cc1	1	2	31
Oc1ccc(C2CNCCc3c2cc(O)c(O)c3Cl)cc1 (stereo not given)	0	nt	14
C[C@@H]1CN([C@@H](C)CO)C(=O)c2cccc(NC(=O)Nc3ccc(F)cc3)c2O[C@@H]1CN(C)S(=O)(=O)c1ccc(F)cc1	nt	nt	85*
C=C[C@@]1(C)CCC2=C([C@H]1OC(C)=O)[C@H](OC(C)=O)CC1[C@](C)(C(=O)OC)CC[C@H](OC(C)=O)[C@]21C (stereo not given in full)	-1	1	21
Cc1cccc(OCC(=O)NC(=S)Nc2ccc(C)cc2O)c1	6	-11	102*
C[C@H]1CN([C@@H](C)CO)C(=O)c2cccc(NC(=O)c3ccc(-c4nccs4)cc3)c2O[C@H]1CN(C)Cc1ccc(-c2ccccc2)cc1	nt	-3	58
CCOC(=O)c1c(NC(=O)c2ccc(N(C)S(C)(=O)=O)cc2)sc2c1CCCC2	4	nt	30
C[C@@H]1CN([C@@H](C)CO)C(=O)c2cc(NS(=O)(=O)c3ccc(F)cc3)ccc2O[C@@H]1CN(C)C(=O)Nc1ccccc1	1	-2	3
C[C@@H]1CN([C@H](C)CO)C(=O)Cc2cc(NC(=O)Nc3ccc4c(c3)OCO4)ccc2O[C@@H]1CN(C)S(=O)(=O)c1cccs1	1	nt	-2
C[C@@H]1CCCCO[C@@H](CN(C)Cc2ccc(C(=O)Nc3ccccc3N)cc2)[C@@H](C)CN([C@H](C)CO)C(=O)c2cc(NC(=O)Cc3ccccc3)ccc2O1	nt	0	127*
COc1ccc2c(c1)OC/C(=C\c1ccc(OC)c(O)c1)C2=O	11	nt	107*
C[C@@H]1CN([C@@H](C)CO)C(=O)Cc2cc(NS(=O)(=O)c3ccc(F)cc3)ccc2O[C@@H]1CN(C)Cc1ccc(C(F)(F)F)cc1	5	-3	103*
C[C@H]1CN([C@@H](C)CO)C(=O)c2cc(NC(=O)Cc3cn(C)c4ccccc34)ccc2O[C@@H]1CN(C)Cc1ccc(-c2ccccc2)cc1	nt	-2	60
COc1ccc(NC(=O)Nc2cccc3c2O[C@@H](CN(C)Cc2ccc(Cl)c(Cl)c2)[C@H](C)CN([C@H](C)CO)C3=O)cc1	nt	nt	102*
Cc1noc(C)c1S(=O)(=O)Nc1ccc2c(c1)CC(=O)N([C@H](C)CO)C[C@@H](C)[C@H](CN(C)Cc1ccc(Cl)c(Cl)c1)O2	3	-2	97*
CC(Sc1nc(N)cc(N)n1)C(=O)Nc1cccc(Cl)c1 (stereo not given)	-2	-1	9
COc1cccc(C(=O)COc2ccc(NC(=O)c3ccc(Cl)c(Cl)c3)cc2)c1	5	1	16
C[C@@H]1CN([C@@H](C)CO)C(=O)c2cc(NS(=O)(=O)c3ccc(Cl)cc3)ccc2O[C@H]1CN(C)Cc1ccc(-c2ccccc2)cc1	nt	0	106*
Brc1c(Br)c(Br)c2n[nH]nc2c1Br	20*	4	32
C[C@@H]1CN([C@@H](C)CO)C(=O)c2cccc(NC(=O)c3ccc(-c4nccs4)cc3)c2O[C@H]1CN(C)Cc1ccc(C(=O)O)cc1	nt	1	-6
COc1ccc(S(=O)(=O)N(C)C[C@@H]2Oc3ccc(NS(=O)(=O)c4ccc(C)cc4)cc3CC(=O)N([C@H](C)CO)C[C@H]2C)cc1	nt	0	16
